Source: PubChem (several laboratories)
Most compounds without a hit are left out; they make up all but 6.9% or so of the library.
GRIN3A LBD mod – modulators (binders) of human NR3A ligand-binding domain. NR3A LBD differential scanning fluorimetry, Tm shift; 0% = protein alone, 100% = glycine-bound protein. Tm shift relative to glycine control, % at 25 µM. actives 2.5% (n = 340,000);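 active = melting temperature shift of at least 10% of the positive control shift, at one fixed dose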
SKKanGAS inh – blocks kanamycin growth of S. pyogenes SKKanGAS strain; BacTiter-Glo, 6 h; actives 1.3% (n = 300,000); inhibition, % at 7.5 µM; AID 1662;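 active = mean replicate score, as percent of positive control median, at least 50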;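 also: strain carries kanamycin resistance gene driven by streptokinase promoter and grows in 40 µg/ml kanamycin; loss of luminescence reflects streptokinase promoter inhibition or plain growth inhibition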
MPTP inh – inhibitors of mitochondrial permeability transition pore. isolated mouse mitochondria, Ca2+ swelling absorbance, 30 min. inhibition, % at 10 µM. actives 1.4% (n = 360,000). AID 602449;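 active = inhibition of 50% or more, scaled per plate between neutral and stimulator controls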
Mdm2-MdmX inh – human Mdm2/MdmX binding inhibition | SaOS-2 split-luciferase Mdm2/MdmX complementation, luminescence | inhibition, % at 8 µM | AID 485346 | O15151+Q00987 | actives 3% (n = 330,000);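 active = inhibition of at least 50% at 8 µM in the primary screen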
CSC inhib – cancer stem cell inhibition; cancer stem cell-like cells viability, luminescence; inhibition, % at 7.5 µM; actives 1.1% (n = 300,000); in the data active = inhibition above about 75%; tested in HMLE shEcad cells
Beta cell apopt – blocks beta cell apoptosis; protection from apoptosis, % (test concentration not listed); INS-1E cytokine-induced death, ATP luminescence, 48 h; percent of positive-control rescue, neutral wells zero; AID 435005; actives 0.8% (n = 300,000);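 active = Every replicate reaches about 75%, or at least half do and their mean reaches it too, limit read from the data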;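 also: higher means more ATP so stronger rescue from cytokine killing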
Rh123 counter – mitochondrial membrane potential, counter-screen | actives 78% (n = 5,000) | inhibition, % at 10 µM | AID 624504 | shares compounds with MPTP inh | isolated mitochondria, Rhodamine 123 fluorescence; in the data active = inhibition above about 22%
MPTP abs DR – MPTP inhibition, dose response swelling confirmation. actives 58% (n = 780). IC50, µM. isolated mitochondria swelling, absorbance. AID 651561. shares compounds with MPTP inh; in the data active = IC50 below about 20 µM
MPTP cs DR – MPTP inhibitor counter-screen activity, dose response | shares compounds with MPTP inh | isolated mitochondria counterscreen, fluorescence read-out | IC50, µM | actives 49% (n = 780); in the data active = IC50 below about 80 µM
Each line names hits and unclear results; the compound was inactive in the other large screens (follow-up assays come after a bar, where shown).

C=CCn1c(SCC(=O)NC2(C)CCS(=O)(=O)C2)nc2ccccc21 (centres undefined)	none (no result: SKKanGAS inh)
CN(C)c1nc(N/N=C/c2c[nH]c3ccccc23)nc(N2CCOCC2)n1	none
S=C(Nc1ccc(Oc2ccccc2)cc1)Nc1cccnc1	MPTP inh 71 | Rh123 counter 86
O=C(NCc1ccc(OC(F)(F)F)cc1)C1CCC(=O)N(C2CC2)C1 (centres undefined)	none (no result: CSC inhib, Beta cell apopt)
CC(/C=N/Nc1ccc2nncn2n1)=C\c1ccccc1	none
S=C(NCc1ccccc1)Nc1ccc(Cl)cc1	MPTP inh 72 | Rh123 counter 81
O=C(Nc1nc(-c2cccnc2)cs1)c1cccc([N+](=O)[O-])c1	none
COCCN1C[C@@H](CO)O[C@@H](n2cnc3c(NCc4ccc(F)cc4)ncnc32)C1	none (no result: GRIN3A LBD mod, SKKanGAS inh, Mdm2-MdmX inh, CSC inhib, Beta cell apopt)
CN(C(=S)Nc1ccc(F)cc1)C(c1ccccc1)c1ccccc1	none
Cc1cc(C)nc(/N=C(\N)Nc2ccc(CC(=O)OC(C)C)cc2)n1	MPTP inh 50 (no result: Beta cell apopt) | Rh123 counter 59
CC1=NN(C(N)=S)C(=O)C1N=Nc1ccc(Cl)cc1Cl (centres undefined)	GRIN3A LBD mod 11, MPTP inh 55 | Rh123 counter 83
COc1ccccc1C(=O)N/C(=C/c1ccco1)C(=O)Nc1cccc(C(=O)O)c1	none
CCOC(=O)COc1ccc2c(c1)c(C(C)=O)c(C)n2-c1ccc(OC)cc1	none
CCOC(=O)Cc1csc(NC(=O)Nc2ccc(OC(F)(F)F)cc2)n1	MPTP inh 84 | Rh123 counter 68
COc1ccc(OC)c(S(=O)(=O)N2CCN(C(=O)c3cc(C4CC4)nn3-c3ccccc3)CC2)c1	none (no result: SKKanGAS inh, CSC inhib)
COc1cc(C(=O)NC(=S)Nc2ccc(Cl)cn2)cc(OC)c1OC	none
NC(N)=NN=C(c1ccc(F)cc1)c1ccc(C(F)(F)F)cc1	MPTP inh 70 (no result: SKKanGAS inh, Mdm2-MdmX inh, CSC inhib, Beta cell apopt) | Rh123 counter inactive | MPTP abs DR 4.8 | MPTP cs DR 41
COc1ccccc1N1CCN(c2nc3ccccc3nc2C(C#N)C(=O)OC(C)C)CC1 (centres undefined)	none
CCc1ccc(NC(=O)/C(C#N)=C/c2cn(CC(=O)O)c3ccccc23)cc1	none
CCCCCCCC1CC(CSC(=N)N)OC1=O (centres undefined)	MPTP inh 97 | Rh123 counter inactive | MPTP abs DR 6.3 | MPTP cs DR 52
COc1ccc(N2CCC(CNC(=O)Nc3ccc(Cl)cc3)C2)cc1 (centres undefined)	MPTP inh 91 | Rh123 counter 75
O=c1oc2ccccc2c(Nc2ccc(Cl)cc2)c1[N+](=O)[O-]	MPTP inh 56 | Rh123 counter 83
CCN1/C(=C/c2ccc3cc(C)cc(C)c3[n+]2CC)Sc2cc(C)ccc21	MPTP inh 87 (no result: SKKanGAS inh, Mdm2-MdmX inh, CSC inhib, Beta cell apopt) | Rh123 counter 97
Cc1nc(CN(C)C(=O)c2cc(COc3ccc4ncccc4c3)on2)cs1	MPTP inh 99 | Rh123 counter 69
COC(=O)c1ccc(NC(=S)NC2CC3CCC2C3)cc1 (centres undefined)	MPTP inh 101 | Rh123 counter 91
CCCC1NC(=O)c2cc3ccccc3cc2-n2c1nc1cc(Cl)ccc1c2=O (centres undefined)	none (no result: GRIN3A LBD mod, SKKanGAS inh, Mdm2-MdmX inh, CSC inhib, Beta cell apopt)
CC(=O)c1ccc(N2CCN(S(=O)(=O)c3ccc(-c4cnc(C5CC5)o4)cc3)CC2)cc1	none
O=[N+]([O-])c1cc2c(c([N+](=O)[O-])c1)Nc1ccccc1O2	MPTP inh 55 (no result: GRIN3A LBD mod, SKKanGAS inh, Mdm2-MdmX inh, CSC inhib, Beta cell apopt) | Rh123 counter 61
CSc1nc2ccc(NS(=O)(=O)c3ccc4c(c3)OCCO4)cc2s1	MPTP inh 55 | Rh123 counter 101
CC(C)CCNC(=O)c1c[nH]c2ccc(S(=O)(=O)N3CCOCC3)cc2c1=O	none
COc1ccccc1NC(=O)CC(c1ccc(OC(C)C)cc1)c1ccccc1OC (centres undefined)	none
CCOC(=O)c1cnc(SCC(=O)Nc2cc(OC)ccc2OC)nc1N	MPTP inh 86 | Rh123 counter 69
S=C(Nc1ccccc1)Nc1cccc(Br)c1	GRIN3A LBD mod 16, MPTP inh 90 (no result: CSC inhib) | Rh123 counter 102
O=C(N/N=C/c1cccnc1)c1cccc(Br)c1	none
CC1=NN(c2ccc(Cl)cc2)C(=O)C1C(c1cccc(O)c1)c1c(C)[nH]n(-c2ccc(Cl)cc2)c1=O (centres undefined)	GRIN3A LBD mod 15, MPTP inh 101 | Rh123 counter 20
COc1ccccc1NS(=O)(=O)c1ccc(NN=C2CCCC2)c([N+](=O)[O-])c1	MPTP inh 60 | Rh123 counter 47
COc1ccccc1NS(=O)(=O)c1ccc(O)c(C(=O)OCC(=O)Nc2ccccc2F)c1	none
Cc1ccccc1NC(=O)c1sc(NC(=O)COc2ccccc2)c(C#N)c1C	MPTP inh 54 | Rh123 counter 75
CCOc1cc(C(=S)N2CCN(C)CC2)ccc1OCC(=O)N1CCCC1	none
Cc1ccc(Nc2cc(C)c3c(O)cccc3n2)cc1C	MPTP inh 72 | Rh123 counter 54
O=C(COC(=O)c1cc(S(=O)(=O)Nc2ccccc2Cl)ccc1O)Nc1ccc(F)c(F)c1F	MPTP inh 68 (no result: SKKanGAS inh) | Rh123 counter 85
C=CCN1C=C/C(=C\C=C(C#N)C#N)c2ccccc21	none
O=C(Nc1cccc(-c2ccc(N3CCOCC3)nn2)c1)c1ccc(Cl)cc1	none (no result: CSC inhib)
CCC(=O)Nc1cccc(-c2cnc3ccccc3n2)c1	none
Cc1nc(NC(=O)C2CC2)sc1C(=O)Nc1cccc(Cl)c1	none
Cc1ccc(S(=O)(=O)N2c3ccccc3CC2C)cc1 (centres undefined)	none
CCOC(=O)C1=C(Nc2ccccc2)CC(C)(O)C(C(=O)OCC)C1c1ccc(Br)cc1 (centres undefined)	MPTP inh 59 | Rh123 counter inactive | MPTP abs DR inactive | MPTP cs DR inactive
Cc1ccc(NC(=O)Cn2c(/C=C/c3ccccc3)nc3ccccc32)cc1C	MPTP inh 63 | Rh123 counter 60
Cc1ccc(NC(=O)c2cc(C)n(-c3cccc(C)c3)c2C)cc1	none
O=C1/C(=C/c2cccs2)SC(=S)N1CCC(=O)N1CCCCC1CCO (centres undefined)	none
COC(=O)c1c(NC(=O)Cc2ccccc2)sc2c1CC(C)(C)NC2(C)C	MPTP inh 74 | Rh123 counter inactive | MPTP abs DR inactive | MPTP cs DR inactive
COc1ccc(C(=S)N2CCN(c3cccc(Cl)c3)CC2)cc1	none
